Measured values published in PubChem BioAssay (Tox21).
Results filed as inconclusive are left out. Activity calls are given as the source filed them. Calls follow the shape of the full dose curve.

Molecular target: Beta-2 adrenergic receptor (Homo sapiens) (UniProt P07550)
Experiment: Adrenergic beta2 receptor (ADRB2) small molecule agonists, cell-based qHTS assay (AID 1963593);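 also: CHO cells stably overexpressing human ADRB2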
Conditions: CHO-ADRB2 cells, cAMP HTRF, 30 min; series mostly up to 92.4 µM; activation: at the top concentration
Procedure, shortened: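 CHO cells stably over-expressing ADRB2 were plated overnight at 37C, then dosed with compounds plus a stimulation mix containing 100uM IBMX and 25uM Ro-20-1724 for 0.5hr at room temperature. cAMP was measured by HTRF competition, 1hr.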
% is scaled to controls: 0 for no effect and ±100 for the full control effect.

Sequence of Beta-2 adrenergic receptor (Homo sapiens) (P07550 whole entry, looked up): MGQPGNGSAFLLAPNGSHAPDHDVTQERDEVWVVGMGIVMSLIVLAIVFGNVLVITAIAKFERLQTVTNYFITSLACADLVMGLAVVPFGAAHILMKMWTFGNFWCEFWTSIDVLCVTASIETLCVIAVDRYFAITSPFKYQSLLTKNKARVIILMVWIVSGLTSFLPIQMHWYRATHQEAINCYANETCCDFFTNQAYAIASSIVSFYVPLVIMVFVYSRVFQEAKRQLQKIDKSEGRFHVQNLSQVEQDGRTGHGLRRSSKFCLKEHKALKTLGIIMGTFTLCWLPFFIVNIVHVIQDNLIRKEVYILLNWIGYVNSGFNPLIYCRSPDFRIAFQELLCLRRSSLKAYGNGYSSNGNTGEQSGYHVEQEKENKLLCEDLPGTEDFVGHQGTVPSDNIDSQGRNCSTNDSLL

| Structure (SMILES) | activation |
| --- | --- |
| CC[C@H](C)C(=O)O[C@H]1C[C@H](O)C=C2C=C[C@H](C)[C@H](CC[C@@H](O)C[C@@H](O)CC(=O)O)[C@H]21 | -43% (inactive) |
| Cn1c(=O)c2c(ncn2CC2OCCO2)n(C)c1=O | 1.63% [at 42.5 µM] (inactive) |
| CC(C)=CC=O | 23.8% (inactive) |
| O=C1CCc2cc(OCCCCc3nnnn3C3CCCCC3)ccc2N1 | 7.92% [at 42.5 µM] (inactive) |
| CCC(C)(C)OC | 19.1% (inactive) |
| CC(=O)CCC1=C(C)CCCC1(C)C | 12.2% (inactive) |
| CCCCCC(C)O (stereo not given) | 13.5% (inactive) |
| CC(C)(C)C(O)/C=C/c1ccc2c(c1)OCO2 (stereo not given) | 0.762% [at 42.5 µM] (inactive) |
| CC1(C)O[C@@H]2C[C@H]3[C@@H]4C[C@H](F)C5=CC(=O)C=C[C@]5(C)[C@H]4[C@@H](O)C[C@]3(C)[C@]2(C(=O)CO)O1 | 7.61% [at 42.5 µM] (inactive) |
| CN1CC(=O)N2[C@H](c3ccc4c(c3)OCO4)c3[nH]c4ccccc4c3C[C@@H]2C1=O | 20.3% [at 42.5 µM] (inactive) |
| Cc1ccc(OC(=O)CC(C)C)cc1 | 7.55% (inactive) |
| CN1C(C(=O)Nc2ccccn2)=C(O)c2sccc2S1(=O)=O | -2.41% [at 42.5 µM] (inactive) |
| C=C(C)C(=O)OCCOCCOC(=O)C(=C)C | -8.82% (inactive) |
| O=C(Nc1cccc(Cl)c1)OCC#CCCl | -1.69% (inactive) |
| CCNC(=O)NCc1cccc(Cl)c1 | 5.92% [at 42.5 µM] (inactive) |
| Cc1ccc(Cl)c(Nc2ccccc2C(=O)O)c1Cl | 2.82% [at 42.5 µM] (inactive) |
| CCOC(=O)CC(=O)c1ccccc1 | 3.06% (inactive) |
| N#Cc1ccccc1O | 17.8% (inactive) |
| CN(C)C(=O)Nc1ccccc1 | 0.65% (inactive) |
| Nc1ccc(Oc2ccc(N)c(N)c2)cc1 | -47.2% (inactive) |
